Source: PubChem BioAssay AID1159580 (chemical genetic matrix, 2015)
Where “and” joins values, the source holds several entries; their conditions need not be identical. Equal values may be shown once. The whole screen tested about 5,500 compounds, of which about 2,000 (36%) were called active. Inconclusive results (about 18%) are left out. Rule as the data show it: active = normalized growth mostly below about 0.91 (no sharp cut-off); inconclusive = no clear call, values can overlap the other calls; inactive = mostly above about 0.92. The list shows a part of the results.

Test: chemical genetic growth profiling, strain panel (AID 1159580);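 also: tested at 20 µM; growth read once vehicle control cultures reached saturation at 30 °C; 1 = growth at the plate median or of vehicle wells; lower values mean less growth of the strain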
Details: S. cerevisiae deletion strains, growth OD

Measured: normalized growth

CC(C)NCC(O)c1ccc2ccccc2c1 (stereo not drawn)
inactive: locus YAL013W, strain DEP1, hits give low values 1.02 | locus YAL021C, strain ccr4, hits give low values 0.992 | locus YAL026C, strain drs2, hits give low values 1.01 | locus YAL030W, strain snc1, hits give low values 1 | locus YBL061C, strain skt5, hits give low values 0.998 | locus YBR009C, strain hhf1, hits give low values 0.985 | locus YBR021W, strain FUR4, hits give low values 1.02 | locus YBR023C, strain chs3, hits give low values 1 | locus YBR171W, strain sec66, hits give low values 1 | locus YBR229C, strain ROT2, hits give low values 1.01 | locus YBR231C, strain swc5, hits give low values 0.99 | locus YBR279W, strain paf1, hits give low values 0.998 | locus YCL011C, strain gbp2, hits give low values 1 | locus YCL016C, strain dcc1, hits give low values 1 | locus YCL029C, strain bik1, hits give low values 0.999 | locus YCL061C, strain MRC1, hits give low values 1.01 | locus YCL069W, strain vba3, hits give low values 1 | locus YCR088W, strain abp1, hits give low values 1.01 | locus YDL005C, strain med2, hits give low values 0.999 | locus YDL035C, strain GPR1, hits give low values 1.02 | locus YDL040C, strain nat1, hits give low values 0.987 | locus YDL074C, strain BRE1, hits give low values 1.04 | locus YDL101C, strain DUN1, hits give low values 1.01 | locus YDL134C, strain PPH21, hits give low values 1.02 | locus YDL185W, strain tfp1, hits give low values 1 | locus YDL192W, strain arf1, hits give low values 1 | locus YDR001C, strain nth1, hits give low values 1 | locus YDR069C, strain doa4, hits give low values 0.987 | locus YDR101C, strain arx1, hits give low values 1.01 | locus YDR137W, strain rgp1, hits give low values 0.987 | locus YDR159W, strain sac3, hits give low values 0.971 | locus YDR162C, strain NBP2, hits give low values 1.03 | locus YDR195W, strain ref2 0.966 | locus YDR297W, strain sur2, hits give low values 0.998 | locus YDR318W, strain mcm21, hits give low values 0.992 | locus YDR334W, strain swr1, hits give low values 1 | locus YDR335W, strain msn5, hits give low values 0.999 | locus YDR388W, hits give low values 0.994 | locus YDR392W, strain spt3, hits give low values 0.918 | locus YDR502C, strain sam2, hits give low values 0.995 | locus YEL003W, strain gim4, hits give low values 1.01 | locus YEL037C, strain rad23, hits give low values 1 | locus YEL061C, strain CIN8 (second series), hits give low values 0.996 | locus YEL061C, strain CIN8, hits give low values 1 | locus YER015W, strain faa2, hits give low values 0.992 | locus YER016W, strain bim1, hits give low values 0.997 | locus YER110C, hits give low values 0.994 | locus YER111C, strain swi4, hits give low values 1 | locus YER155C, strain BEM2 (second series), hits give low values 0.998 | locus YER155C, strain BEM2, hits give low values 1.01 | locus YER167W, strain BCK2, hits give low values 1.01 | locus YFR010W, strain ubp6, hits give low values 1 | locus YGL078C, strain dbp3, hits give low values 0.992 | locus YGL086W, strain mad1, hits give low values 1 | locus YGL167C, strain pmr1, hits give low values 1 | locus YGL173C, strain kem1, hits give low values 0.999 | locus YGL227W, strain vid30, hits give low values 0.992 | locus YGL240W, strain doc1, hits give low values 0.995 | locus YGL248W, strain PDE1, hits give low values 1.01 | locus YGL253W, strain hxk2, hits give low values 0.998 | locus YGR135W, strain pre9, hits give low values 0.983 | locus YGR252W, strain gcn5, hits give low values 0.973 | locus YHR013C, strain ard1, hits give low values 0.952 | locus YHR027C, strain rpn1, hits give low values 1 | locus YHR030C, strain SLT2, hits give low values 1.01 and 1.02 | locus YHR079C, strain IRE1 (second series), hits give low values 0.99 | locus YHR079C, strain IRE1, hits give low values 1.02 | locus YHR094C, strain hxt1, hits give low values 0.99 | locus YHR129C, strain ARP1, hits give low values 1.02 | locus YHR142W, strain chs7, hits give low values 1 | locus YHR200W, strain rpn10, hits give low values 0.994 | locus YIL066C, strain RNR3, hits give low values 1.02 | locus YIL073C, strain SPO22, hits give low values 1.01 | locus YIL125W, strain kgd1, hits give low values 0.999 | locus YIR030C, strain dcg1, hits give low values 0.998 | locus YJL092W, strain hpr5, hits give low values 1.01 | locus YJL095W, strain BCK1 (second series), hits give low values 0.999 | locus YJL095W, strain BCK1, hits give low values 1.02 and 1.03 | locus YJL115W, strain asf1, hits give low values 0.996 | locus YJL129C, strain trk1, hits give low values 1.01 | locus YJL134W, strain LCB3, hits give low values 1 | locus YJL154C, strain vps35, hits give low values 0.992 | locus YJL164C, strain tpk1, hits give low values 1 | locus YJL166W, strain qcr8, hits give low values 1 | locus YJL168C, strain set2, hits give low values 0.991 | locus YJL187C, strain SWE1 (second series), hits give low values 1.03 | locus YJL187C, strain SWE1, hits give low values 1 | locus YJR043C, strain POL32, hits give low values 1.05
